Each sequence was assayed against pT7_6His-AlfaTag-HOXD13 (human, UniProt P35453 263-343) (assay: PADIT-seq). Details: dsDNA, one strand shown.
pT7_6His-AlfaTag-HOXD13, sequence (P35453 263-343): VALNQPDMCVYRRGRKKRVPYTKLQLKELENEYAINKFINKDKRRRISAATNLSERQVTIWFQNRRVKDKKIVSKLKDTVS

Sequence	binding signal
CTCGAGGATATCAAGATCTGGCCTCGGCTTGGTAAAAGGAACCTCTAGCTAGCCGACTCACTATAGGGATAATCGCCCTGAGCAAAGACC	0.112 ± 0.0883 log2FC
CTCGAGGATATCAAGATCTGGCCTCGGCTTTTTATATGGAACCTCTAGCTAGCCGACTCACTATAGGGATAATCGCCCTGAGCAAAGACC	3.25 ± 0.0873 log2FC
CTCGAGGATATCAAGATCTGGCCTCGGCGTTTTATCCGGAACCTCTAGCTAGCCGACTCACTATAGGGATAATCGCCCTGAGCAAAGACC	1 ± 0.0994 log2FC
CTCGAGGATATCAAGATCTGGCCTCGGCCTTTTATTGGGAACCTCTAGCTAGCCGACTCACTATAGGGATAATCGCCCTGAGCAAAGACC	3.44 ± 0.0778 log2FC
CTCGAGGATATCAAGATCTGGCCTCGGCGTTTTATTCGGAACCTCTAGCTAGCCGACTCACTATAGGGATAATCGCCCTGAGCAAAGACC	1.73 ± 0.0989 log2FC
CTCGAGGATATCAAGATCTGGCCTCGGCCAGCTAAAAGGAACCTCTAGCTAGCCGACTCACTATAGGGATAATCGCCCTGAGCAAAGACC	-0.419 ± 0.146 log2FC
CTCGAGGATATCAAGATCTGGCCTCGGCTGTATAAAAGGAACCTCTAGCTAGCCGACTCACTATAGGGATAATCGCCCTGAGCAAAGACC	2.01 ± 0.0809 log2FC
CTCGAGGATATCAAGATCTGGCCTCGGCGTCCTAAAAGGAACCTCTAGCTAGCCGACTCACTATAGGGATAATCGCCCTGAGCAAAGACC	0.117 ± 0.0783 log2FC
CTCGAGGATATCAAGATCTGGCCTCGGCTTTTTATAGGGAACCTCTAGCTAGCCGACTCACTATAGGGATAATCGCCCTGAGCAAAGACC	3.37 ± 0.0926 log2FC
CTCGAGGATATCAAGATCTGGCCTCGGCCCCGTAAAAGGAACCTCTAGCTAGCCGACTCACTATAGGGATAATCGCCCTGAGCAAAGACC	2.52 ± 0.0899 log2FC
CTCGAGGATATCAAGATCTGGCCTCGGCCTTTTAGCGGGAACCTCTAGCTAGCCGACTCACTATAGGGATAATCGCCCTGAGCAAAGACC	0.142 ± 0.0994 log2FC
CTCGAGGATATCAAGATCTGGCCTCGGCATCATAAAAGGAACCTCTAGCTAGCCGACTCACTATAGGGATAATCGCCCTGAGCAAAGACC	2.56 ± 0.0828 log2FC

Source: paper doi:10.1101/2024.03.05.583629
